Screens deposited in PubChem by National Center for Advancing Translational Sciences (NCATS).
D1 ag = Allosteric Agonists of the Human D1 Dopamine Receptor: qHTS. HEK293 T-REx D1 cells, calcium flux, agonist mode. activation, % at 2 µM. 360,000 compounds, 1% hits. D(1A) dopamine receptor (Homo sapiens), P21728
Target sequence (P21728 whole entry, looked up): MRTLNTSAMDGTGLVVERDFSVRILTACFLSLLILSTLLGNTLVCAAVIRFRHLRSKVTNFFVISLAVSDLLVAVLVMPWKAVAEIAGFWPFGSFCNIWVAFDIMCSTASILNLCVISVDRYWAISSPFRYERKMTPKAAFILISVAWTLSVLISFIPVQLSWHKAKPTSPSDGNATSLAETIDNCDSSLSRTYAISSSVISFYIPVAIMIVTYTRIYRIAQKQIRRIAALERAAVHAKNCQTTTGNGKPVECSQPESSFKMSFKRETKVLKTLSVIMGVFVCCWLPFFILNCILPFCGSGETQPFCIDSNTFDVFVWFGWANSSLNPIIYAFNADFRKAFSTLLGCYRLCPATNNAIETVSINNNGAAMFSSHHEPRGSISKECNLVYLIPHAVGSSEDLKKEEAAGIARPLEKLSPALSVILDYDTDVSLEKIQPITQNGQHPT
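Inducible HEK293 T-REx D1 cells, force-coupled to calcium signalling, were plated at 4000 cells/well with tetracycline and held overnight at 30 C. After no-wash calcium dye loading, compound-evoked calcium rise over 180 s flagged agonists.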
TRHR PAM = qHTS for Small Molecule Agonists and Allosteric Enhancers of Human TRH Receptor: Primary Screen for Enhancers | 360,000 compounds, 0.66% hits | Thyrotropin-releasing hormone receptor (Homo sapiens), P34981 | enhancement, % at 2 µM | AID 493056, 2011 | TRHR cells, fluo-8 calcium fluorescence, EC20 TRH enhancement; in the data active means enhancement above about 30%
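TRHR-expressing cells loaded with fluo-8 calcium dye were read kinetically (ex 480/em 530) during compound addition, then stimulated with an EC20 of TRH (10 nM final). Enhancement of the Gq-mediated intracellular calcium response was scored.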
D1 antag = Antagonist of Human D 1 Dopamine Receptor: qHTS. AID 504652, 2011. 360,000 compounds, 3.2% hits. HEK293 TREx D1 cells, calcium flux, dopamine EC80; stronger effect = lower value. D(1A) dopamine receptor (Homo sapiens), P21728. activity change, negative = inhibition, % at 10 µM; in the data active means activity change below about -30%
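After overnight tetracycline induction at 30 C, force-coupled D1 HEK293 cells took up a no-wash calcium dye at room temperature. Compounds were added and monitored 180 s, and the response to EC80 dopamine was then recorded.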
TRHR agonist = qHTS for Small Molecule Agonists and Allosteric Enhancers of Human TRH Receptor: Primary Screen for Agonists; Thyrotropin-releasing hormone receptor (Homo sapiens), P34981; TRHR cells, calcium flux fluo-8, FDSS agonist mode; activation, % at 2 µM; 360,000 compounds, 0.18% hits
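TRHR-expressing cells loaded with fluo-8 calcium dye; 23 nL library compound pin-transferred, kinetic FDSS fluorescence (Ex 480/Em 530) recorded about 180 s for agonist-induced calcium release, before a 10 nM TRH EC20 addition for potentiator mode.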
D1 potentiator = Potentiators of Human D1 Dopamine Receptor: qHTS. D(1A) dopamine receptor (Homo sapiens), P21728. HEK293 TREx D1 cells, calcium flux, dopamine EC20 potentiation. potentiation, % at 10 µM. 360,000 compounds, 0.036% hits; in the data active means potentiation above about 30%
Large screens that a line does not name were inactive; ! = a repeat was not active. Rows were chosen to be rich in hits. Some 4.7% of all compounds tested hit in one or more screens of this group. Unless noted, no stated cut-off is given here; in the data, active means activation above about 30%; inactive means the rest.

Cc1ccc(C(C)C)c(OC/C(O)=C(\C#N)c2nc3ccccc3[nH]2)c1	D1 antag -32
CCOc1cccc(CNC(=O)c2ccc(N3CCCC3)c(NC(=O)NCc3ccc(F)cc3)c2)c1	D1 antag -35
Cc1ccc(NC(=O)CCCOc2ccccc2)cc1S(=O)(=O)N1CCOCC1	D1 antag -53
O=C1CN(S(=O)(=O)c2ccc3c(c2)OCCO3)CCN1S(=O)(=O)c1c(F)cccc1F	none
CN1C(=O)CC(N2CCC(C(N)=O)CC2)C1=O (centres undefined)	none
CC(C)C[C@H]1C(=O)N2CCC[C@H]2[C@]2(O)O[C@](NC(=O)[C@@H]3C=C4c5cccc6[nH]c(Br)c(c56)CC4N(C)C3)(C(C)C)C(=O)N12 (some centres undefined)	D1 antag -42
Cc1ccc(C(=O)Nc2ccc(N3CCN(S(C)(=O)=O)CC3)cc2)cc1C	none
Nc1c2c(nc3ccccc13)CCC2	D1 antag -43
Cc1nn(-c2ccc(Cl)cc2)c2nc(-c3cccnc3)cc(C(F)(F)F)c12	none
C#CCOCCOCCOCCNc1nc(N2CCN(C(=O)CCCCCCCCCCNC(=O)[C@@H](CCC(=O)O)n3cc(CCCCCN)nn3)CC2)nc(N2CCN(C(=O)CCCCCCCCCCNC(=O)[C@H](CO)n3cc(CCCSC)nn3)CC2)n1	none
O=C(CCCc1nc2ccccc2s1)N1CCN(c2ccccc2)CC1	D1 antag -43
Cc1cc(C(=O)Nc2cnc3ccccc3c2)ccc1[N+](=O)[O-]	D1 antag -60
COC(=O)c1ccc(C(=O)NCCCCO)cc1	none
COc1cc(Cl)c(C)cc1NC(=O)c1nn(-c2ccc(C)cc2)c(=O)n(C)c1=O	D1 antag -98
N#Cc1ccccc1S(=O)(=O)N1CCN(C(=O)Cc2coc3cc(O)ccc23)CC1	D1 antag -43
Cc1ccc(-c2c(C(=O)N/N=C/c3cccc(Cl)c3)nnn2-c2nonc2N)cc1	none
CC1CCN(C(=O)CCCC(=O)N2CCC(C)CC2)CC1	none
COc1cccc(C(=O)NCC(c2ccc3c(c2)OCO3)N2CCN(c3ccc(F)cc3)CC2)c1 (centres undefined)	none
CC1(c2ccc(OC(F)F)cc2)NC(=O)N(CC(=O)NC2CCCCC2)C1=O (centres undefined)	none
Cc1cc(C)c(C#N)c(SCC(O)COc2ccc(Br)cc2)n1 (centres undefined)	none
CC(NCC(O)COCCC12CC3CC(CC(C3)C1)C2)c1ccccc1 (centres undefined)	D1 ag 169
CCOc1ccccc1C1CC(=O)Nc2cc3c(cc21)OCO3 (centres undefined)	none
CCc1noc(C)c1C(=O)Nc1nc(-c2ccccc2)c(C(C)=O)s1	none
COc1ccc(N2CCN(c3nc4ccccc4n4c(C)nnc34)CC2)cc1	D1 antag -76.2
O=C(NCCN1CCN(c2ccccc2Cl)CC1)Nc1ccccc1	none
N#Cc1ccccc1S(=O)(=O)N1CCN(S(=O)(=O)c2ccc3c(c2)OCCO3)CC1	D1 antag -37
CCOC(=O)c1c(-c2ccccc2)csc1NC(=O)c1nc(SCC)ncc1Cl	none
C#CCOCCOCCOCCNc1nc(N2CCN(C(=O)CCCCCCCCCCNC(=O)[C@@H](CCSC)n3cc(CCO)nn3)CC2)nc(N2CCN(C(=O)CCCCCCCCCCNC(=O)[C@H](CO)n3cc(CCCCCN)nn3)CC2)n1	D1 antag -39
CC/C(=N/Nc1ccccc1)c1cnnc(-c2ccccc2)n1	none
O=C(COC(=O)c1ccccc1F)NC(=O)NC1CCCC1	none
O=C(COc1ccc(Cl)cc1)NCc1ccccc1	none
CC(C)(C)c1cc2cccnc2n1Cc1cccc(Cl)c1	D1 antag -31
CC(=O)c1nc2ccccc2n1S(=O)(=O)c1ccc(Cl)cc1	D1 antag -36
O=C(Nc1ccccc1C(F)(F)F)N1CCOc2ccc(Cl)cc21	D1 antag -35
COc1ccc(CNC(=O)CSc2nc3ccccc3n2C(C)=O)cc1	none
Cc1ccc(Cl)cc1N1CCN(C(=O)c2cnn(-c3ccc(Cl)cc3)c2C2CCNCC2)CC1	D1 ag 38
CC(=O)NC12CC3CC(C1)CC(C(=O)N1CCN(S(=O)(=O)c4ccc(Cl)s4)CC1)(C3)C2	none
CCCCSc1nc(-c2ccc(OC)cc2)ccc1C#N	none
COc1ccc(NC(=O)/C(C#N)=C/c2ccc(C)o2)cc1	none
